Laboratory results taken from the supplement of paper PMC3334620.
Whole data set: some 33,000 sequences, median “E-score (-0.5 to 0.5)” near -0.0059, cut for the highest 2% near 0.26. The sample holds the highest values, similar sequences and a random draw of the others, so the mix is not that of the screen.

target: T1, Cin5 (UniProt P40917); assay: PBM E-score (8-mer binding enrichment) (E-score (-0.5 to 0.5)); higher = stronger / more preferred TF binding; settings: protein concentration: 100 nM; construct: GST-full length
T1 sequence: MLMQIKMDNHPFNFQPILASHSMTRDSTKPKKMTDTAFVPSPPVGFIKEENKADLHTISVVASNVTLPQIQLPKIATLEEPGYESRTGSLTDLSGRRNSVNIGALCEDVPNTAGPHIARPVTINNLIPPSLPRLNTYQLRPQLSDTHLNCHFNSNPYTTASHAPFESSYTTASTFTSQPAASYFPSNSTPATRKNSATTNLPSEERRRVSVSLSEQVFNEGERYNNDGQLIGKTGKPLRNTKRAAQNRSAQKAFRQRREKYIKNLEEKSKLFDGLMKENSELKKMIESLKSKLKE
Description: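 Universal 'all 10-mer' protein binding microarrays (Agilent AMADID 015681) probed with GST-tagged S. cerevisiae TFs (full-length or DBD) made by in vitro transcription/translation (PURExpress), about 100-200 nM. Bound TF was detected with fluorescent anti-GST. Each ungapped 8-mer (which stands for itself and its reverse complement) is scored by the PBM enrichment score (E-score), a modified Wilcoxon-Mann-Whitney statistic from -0.5 to +0.5, computed with the Universal PBM Analysis Suite. Scale: above 0.35 generally sequence-specific binding.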

| Sequence | PBM E-score |
| --- | --- |
| GTATAAAC | 0.26 |
| AATGCTGA | 0.118 |
| ACTACCAG | -0.086 |
| AGGATCGC | -0.0224 |
| CGATTTAG | 0.182 |
| CGATGACA | 0.0915 |
| TAAGAACA | 0.29 |
| ATCTAATA | 0.19 |
| GTGCAGGA | -0.0289 |
| CTGTAATA | 0.105 |
| AAGATATC | 0.207 |
| CCAATATA | 0.0434 |
| GCAAGGGC | -0.235 |
| ATGCTTAC | 0.265 |
| AAATATTC | 0.183 |
| CACACACA | 0.0837 |
| ATATAAGA | 0.301 |
| CGTGTTGA | -0.0277 |
| CCTTGTTA | -0.0571 |
| GATAATCC | 0.17 |
| GTCACACA | 0.0464 |
| TAAGAAGA | 0.122 |
| CAATTAAC | 0.134 |
| ATTACAAG | 0.131 |
| TATAGTCA | 0.0921 |

| Sequence | PBM E-score |
| --- | --- |
| GAAATCAA | 0.167 |
| GTAAAGTA | 0.305 |
| ACGTAATG | 0.334 |
| AATTACTA | 0.212 |
| ATGTCAGC | 0.272 |
| ATATTCCA | 0.274 |
| ACCTATTA | 0.267 |
| ATGATTTA | 0.268 |
| AACCCTGA | 0.131 |
| ACCTAATC | 0.311 |
| GCTATGTA | -0.0403 |
| CAAATATC | 0.282 |
| GAGTATAA | 0.181 |
| GATATACA | 0.138 |
| AAAGGGCA | -0.174 |
| GTAGACCA | -0.101 |
| AGTATTCA | 0.165 |
| ATACTAAC | 0.166 |
| CAACCGTC | -0.179 |
| ATGTCAGA | 0.114 |
| AACATAAC | 0.223 |
| ATATTAAA | 0.35 |
| CTATAAAC | -0.00307 |
| ACGGCCGA | 0.0311 |
| CTAGGAAC | -0.124 |

| Sequence | PBM E-score |
| --- | --- |
| CTAATCAA | 0.301 |
| AACAAATA | 0.278 |
| CTACAAAA | 0.111 |
| CTATCTCA | -0.00021 |
| ACAGCTTG | 0.11 |
| GATATTCA | 0.0685 |
| CGTCTGAA | -0.133 |
| CTTTGCCC | -0.199 |
| ATAAGAAA | 0.156 |
| ATAGTTTA | 0.0429 |
| CTCTTATC | 0.192 |
| AACAATTG | 0.0983 |
| ACTGCCAC | -0.012 |
| GGTTACAA | 0.0628 |
| AAAAGCCC | -0.0247 |
| ACATTAAA | 0.152 |
| GTTAACTA | 0.205 |
| GAAATGTA | 0.143 |
| ATGCTATC | -0.00354 |
| GCCACGCC | -0.127 |
| GACCGCCA | -0.0859 |
| TAATAACA | 0.146 |
| TCACCGGA | 0.0333 |
| AATATGAA | 0.258 |
| GGTAATGA | 0.153 |

| Sequence | PBM E-score |
| --- | --- |
| ATATCATG | 0.0651 |
| CCATAAGA | 0.118 |
| GTCATATA | 0.168 |
| ACAACTTA | 0.184 |
| GCAATTTA | 0.137 |
| AAAATCGC | 0.0818 |
| ATAAGCGC | 0.188 |
| GTATAACA | 0.126 |
| CTTAACAC | 0.152 |
| CATAGCCC | -0.222 |
| CTATTGTA | 0.13 |
| ACATAACT | 0.197 |
| ATAGATAG | 0.0352 |
| GTTATAAA | 0.198 |
| ACAACTTG | 0.0528 |
| ATAAGAAC | 0.31 |
| CCCAATAC | -0.00655 |
| TAATACCA | 0.279 |
| AATATGAT | 0.297 |
| AAGACCCG | -0.133 |
| AAAAAACG | 0.125 |
| ACGTATTG | 0.0396 |
| CGGAGGAG | -0.182 |
| CGTAAGCC | 0.39 |
| AGATGGAA | 0.167 |

| Sequence | PBM E-score |
| --- | --- |
| AATTAGAT | 0.294 |
| ATTTTCCG | 0.329 |
| CAGGTACC | -0.324 |
| AATTCGCG | 0.0954 |
| ACTGCCCT | -0.0972 |
| AGTCTTAT | 0.158 |
| ATTATGCG | 0.338 |
| ATCCCGCG | 0.258 |
| AACGATAG | 0.0137 |
| CCCCCCTC | -0.465 |
| GCTCCCGA | -0.217 |
| TTATCAAA | 0.298 |
| CGGGCCTA | -0.236 |
| ACCGTTTA | -0.034 |
| GGGGCACC | -0.367 |
| AAATAAGT | 0.12 |
| CAATCAAA | 0.151 |
| ATATATAA | 0.335 |
| TATGTCGA | 0.0777 |
| ATATGCGG | 0.148 |
| GAACTGGA | 0.158 |
| ATTAATGC | 0.19 |
| ACTATGTA | 0.202 |
| GCATTCCA | -0.196 |
| ATTGCGTC | 0.128 |

| Sequence | PBM E-score |
| --- | --- |
| AGGCAGAC | -0.247 |
| CACTTACG | 0.112 |
| AAATAATA | 0.313 |
| ACCGCCAA | -0.0388 |
| ACGATTAT | 0.274 |
| ACTACCCG | -0.0362 |
| CATAAGGG | 0.1 |
| TATCGTAA | 0.28 |
| ACAGCCAG | -0.0281 |
| ACAATAAT | 0.267 |
| ACATAAGC | 0.437 |
| CTGCCCAG | -0.249 |
| ATACTTCG | 0.129 |
| ACTACGTG | -0.223 |
| ATATCAAA | 0.166 |
| CTTATCAA | 0.278 |
| AATGCGGG | 0.273 |
| AAGTTGTC | 0.127 |
| AACTGGAA | 0.0471 |
| CTAATGGC | -0.0137 |
| AGTAAGCG | 0.354 |
| GACCGCCC | -0.161 |
| ATTACGTG | 0.423 |
| AATTATTA | 0.242 |
| ATACGTAA | 0.386 |

| Sequence | PBM E-score |
| --- | --- |
| AGGTAATC | 0.313 |
| GGGGTTAA | -0.0418 |
| AGCAGAGA | 0.0498 |
| GTTTAATA | 0.143 |
| ATCATTAA | 0.221 |
| AAAGGCGG | -0.104 |
| CATGCTGA | 0.181 |
| ATGGGACA | 0.0583 |
| ACTAAGCG | 0.149 |
| AAGTAACT | 0.186 |
| ACGGAGAG | 0.00731 |
| GGTTGAAA | -0.00909 |
| AGAGATCT | -0.171 |
| CGAAGATA | 0.266 |
| ATACTAAG | 0.012 |
| CAAAGACG | -0.0507 |
| GGACTTAA | -0.15 |
| CCTTCCAG | -0.127 |
| TATTCGAA | 0.0697 |
| ACACGTAG | -0.151 |
| AGGCGGCG | -0.0941 |
| ATTCCGCG | 0.261 |
| CGGCACCG | 0.00123 |
| AGCACGAT | 0.0861 |
| CCAAAGAC | -0.185 |

| Sequence | PBM E-score |
| --- | --- |
| ATTTTGTG | 0.139 |
| CCACTTAA | 0.0597 |
| CGGGAACG | -0.00694 |
| CAAAGAAA | 0.0585 |
| ATGATGTA | 0.305 |
| AACTATAC | 0.0815 |
| AGCGGGCG | -0.0666 |
| ATATATTG | 0.088 |
| ACCCTGGA | -0.243 |
| CTGTAAGC | 0.0794 |
| CTATATGC | 0.212 |
| CTGTCTAA | -0.0712 |
| CGTTTCTA | -0.00786 |
| AGGACCTC | -0.0477 |
| TTCTCCAA | -0.0656 |
| AATACATG | 0.195 |
| CAAGTCCG | -0.109 |
| AATCTAAT | 0.0853 |
| CAGCTCCC | -0.305 |
| AAACAAAA | 0.137 |
| ATCATATG | 0.169 |
| AATTGTGC | 0.124 |
| CTTATTAA | 0.299 |
| GAATCCTA | 0.0175 |
| ACGCTTAT | 0.101 |

| Sequence | PBM E-score |
| --- | --- |
| CTATGATA | 0.116 |
| CAATATTC | 0.102 |
| ACGATTAA | 0.0274 |
| AATAATAA | 0.305 |
| AAATGTAG | 0.101 |
| AATCCGGA | 0.234 |
| AATATAAT | 0.177 |
| CGACGTAC | -0.00505 |
| GGCCTGGA | -0.317 |
| GGAACCCA | -0.0933 |
| GCTTAAGA | -0.0654 |
| CTTAATAC | 0.191 |
| CAATCGCA | 0.13 |
| AATTGGGT | 0.319 |
| ACAAGCAA | 0.122 |
| ATGTAATC | 0.383 |
| ACGCTTAG | 0.0472 |
| CAAGCGAA | 0.187 |
| AGCCCCAG | -0.0735 |
